# Results reported in the supplement of paper PMC6555819.
# Tested on: VDR:RXRa (NR concentration 270 nM, RXRa partner concentration 90 nM)
# Assay: PBM binding z-score (relative to random genomic background probes); higher = stronger binding; sequences stand for … in GC…GCGATTGACAGCGTAGAATGAAGG
# Method: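 Protein-binding microarray (Agilent 4x180K custom design, double-stranded 60-nt probes: 5' GC cap, 34-nt variable region, 24-nt constant primer region; full probe sequence given). Purified or IVT nuclear receptor:RXRα heterodimers (3:1 NR:RXRα, mostly 270:90 nM) or homodimers were incubated for 1 h in PBS with 2% milk and no ligand, then detected with Alexa488 antibodies. Fluorescence from o1-orientation probes (~5 replicates averaged) was converted to z-scores against 500 random hg19 background probes. Variable regions are seed direct-repeat (DR0–DR5) sites, all their single-nucleotide variants and half-site ablations.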
row,Sequence,PBM binding z-score
1,TAGCCTAGGTCATGCGGGCCATTATAGTGTCGGC,4.09
2,CGTCAAAGTTCAACTAAGGCAACGTAAAGCACGC,4.19
3,CCTACTGGGCCATTAGGTCATTGATATCAACGTT,1.47
4,AGAATGAGGTTATACGTAGATCAGGGAAGAAAGT,1.52
5,CGTCCAAAGTCAAGGTCAGTGAAAGAGACTCGAA,2.11
6,ATATGTAGGTTATCGGGTCATGCAGTTTGCGCAT,4.98
7,CCGACTGGCGCAGAAAGGTTACCATACCATCCGG,0.29
8,CCTACTGGGCCACAAAGGTCATTGATGCCGATAA,5.28
9,TTACCAAGTTGAAAGGTCGTTGATGCACGCCTTG,2.65
10,GGAACGAGGGCATTCCAGTTGATAGCATGGCGAT,2
11,TCTTGTAGATCAGCAGGTTATGAAAGCTGGCCAA,0.359
12,TCTTGTAGATCAGCAGGTTAGGAAAGCTGGCCAA,0.153
13,CCTATCAGGCCAATCTGGGTCACTCAAGGCTTGA,0.878
14,CCAGACCGGTGAGAAGGTAACTCAGCCTCGATTA,-0.163
15,GGAACGAGGGCAATCGAGTTGATAGCATGGCGAT,3.11
16,CTACCAAGGTGAACAAGGTCGTTTATTACTATTC,6.54
17,CCCACTGGGCCAAAGGTCATTGATTCCAATGCTC,4.73
18,CCGACTGGGGCAAAGGTTACCGTACTCAGTACGA,1.39
19,TCATATGGGTAAATGCTAGGTGAAAGTCCGATCT,0.528
20,GCTCGGAGTACAAGGTCAGAGCTTTGTCCGTAGA,1.48

row,Sequence,PBM binding z-score
1,AGTCAAAGTTCAGGACGAGGTAACGAAAAGCACG,2.95
2,CCTACTCGGCCACGAAAGGTCATTGATTCAGTGA,4.1
3,TCGAGTAGGTTGGGGGCATTCAGAATGGCGTCGA,2.65
4,AATACAGGGTCATCGTAGGCGAGAGTACGCACAG,5.01
5,GCTAGCAGTCCATTTGGGTCACTCAATGACGGGC,0.562
6,CCTTACGGGTCACTGACAGGTTATACCATTTGGA,3.9
7,AGAATGTGGTTAAGATCAGGGAAACAGAATACAT,-0.0223
8,TAGCCTAGGTCATTGGGCCAGTCTAGTACGCATC,1.98
9,ATCTCTACGTAAAGATAGTTCAGTGAATGCAAAT,0.567
10,ATATGTAGGCTACATCCGGGTCATTCAGGCTATG,2.92
11,ATCTCTAGGTAAGACTCAGTTCAGTCAAGAACGC,0.989
12,CAAACTAGGTCAAGAGGTCGAAGTCCGCTTCCCG,4.04
13,CAAACTAGGTCATCGGAAGGTCAAAGTCCGCATG,5.72
14,TGAATGCGGTTATAAGATCAGGGAACGTTGCAAA,-0.0836
15,TAATATAGGTAAACAGGTGAAAGTCCGTAAGTTA,1.19
16,ATATGTAGGTTATCTGGTCATTCAGTTTGCGCAT,2.12
17,AGAACGAGGGCAATGAGTTGAAAGCACGGGTGGC,5.39
18,CGTACTGGGCCAAAAAGGTCATTGATGCCGATAA,5.04
19,CCTGCTAGGTCAATGGACAGCTAAAGCAGCTCGC,0.586
20,CGAACTAGGTCATCCACGACAGTGAATACATTGA,2.18
